Hit rate of the full screen: of about 5,500 compounds, about 2,000 (36%) were called active. Inconclusive results (about 18%) are left out. Rule as the data show it: active = normalized growth mostly below about 0.91 (no sharp cut-off); inconclusive = no clear call, values can overlap the other calls; inactive = mostly above about 0.92. This is one part of the list.
Experiment: chemical genetic growth profiling, strain panel (AID 1159580);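 also: tested at 20 µM; growth read once vehicle control cultures reached saturation at 30 °C; 1 = growth at the plate median or of vehicle wells; lower values mean less growth of the strain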
Conditions: growth OD

Measured: normalized growth

C[C@]12CC(=O)C3C(CC[C@@H]4C[C@H](O)CC[C@]34C)C1CC[C@]2(O)C(=O)CO (stereo not given in full)
inactive: S. cerevisiae deletion strains, locus YAL013W, strain DEP1, stronger effect = lower value 0.997 | S. cerevisiae deletion strains, locus YBR021W, strain FUR4, stronger effect = lower value 0.976 | S. cerevisiae deletion strains, locus YBR229C, strain ROT2, stronger effect = lower value 0.99 | S. cerevisiae deletion strains, locus YCL029C, strain bik1, stronger effect = lower value 1.01 | S. cerevisiae deletion strains, locus YDL035C, strain GPR1, stronger effect = lower value 0.996 | S. cerevisiae deletion strains, locus YDL074C, strain BRE1, stronger effect = lower value 0.978 | S. cerevisiae deletion strains, locus YDL101C, strain DUN1, stronger effect = lower value 0.996 | S. cerevisiae deletion strains, locus YDL185W, strain tfp1, stronger effect = lower value 0.977 | S. cerevisiae deletion strains, locus YDL192W, strain arf1, stronger effect = lower value 1 | S. cerevisiae deletion strains, locus YDR101C, strain arx1, stronger effect = lower value 0.978 | S. cerevisiae deletion strains, locus YDR150W, strain NUM1, stronger effect = lower value 0.994 | S. cerevisiae deletion strains, locus YDR162C, strain NBP2, stronger effect = lower value 1.02 | S. cerevisiae deletion strains, locus YDR318W, strain mcm21, stronger effect = lower value 1.01 | S. cerevisiae deletion strains, locus YDR388W, stronger effect = lower value 0.995 | S. cerevisiae deletion strains, locus YDR502C, strain sam2, stronger effect = lower value 1.01 | S. cerevisiae deletion strains, locus YEL061C, strain CIN8, stronger effect = lower value 0.995 | S. cerevisiae deletion strains, locus YER110C, stronger effect = lower value 0.986 | S. cerevisiae deletion strains, locus YER155C, strain BEM2, stronger effect = lower value 0.986 | S. cerevisiae deletion strains, locus YER167W, strain BCK2, stronger effect = lower value 0.992 | S. cerevisiae deletion strains, locus YGL078C, strain dbp3, stronger effect = lower value 0.983 | S. cerevisiae deletion strains, locus YGL086W, strain mad1, stronger effect = lower value 0.97 | S. cerevisiae deletion strains, locus YGL248W, strain PDE1, stronger effect = lower value 1.01 | S. cerevisiae deletion strains, locus YGR135W, strain pre9, stronger effect = lower value 1.03 | S. cerevisiae deletion strains, locus YGR252W, strain gcn5, stronger effect = lower value 1.06 | S. cerevisiae deletion strains, locus YHR030C, strain SLT2, stronger effect = lower value 0.991 | S. cerevisiae deletion strains, locus YHR079C, strain IRE1 (second series), stronger effect = lower value 0.992 | S. cerevisiae deletion strains, locus YHR094C, strain hxt1, stronger effect = lower value 0.986 | S. cerevisiae deletion strains, locus YHR129C, strain ARP1, stronger effect = lower value 0.992 | S. cerevisiae deletion strains, locus YHR200W, strain rpn10, stronger effect = lower value 1.02 | S. cerevisiae deletion strains, locus YIL066C, strain RNR3, stronger effect = lower value 0.998 | S. cerevisiae deletion strains, locus YIL073C, strain SPO22, stronger effect = lower value 1.03 | S. cerevisiae deletion strains, locus YIL125W, strain kgd1, stronger effect = lower value 0.997 | S. cerevisiae deletion strains, locus YIR030C, strain dcg1, stronger effect = lower value 0.991 | S. cerevisiae deletion strains, locus YJL095W, strain BCK1, stronger effect = lower value 1.04 | S. cerevisiae deletion strains, locus YJL134W, strain LCB3, stronger effect = lower value 0.992 | S. cerevisiae deletion strains, locus YJL168C, strain set2, stronger effect = lower value 0.994 | S. cerevisiae deletion strains, locus YJL187C, strain SWE1 (second series), stronger effect = lower value 1 | S. cerevisiae deletion strains, locus YJR043C, strain POL32, stronger effect = lower value 1 | S. cerevisiae deletion strains, locus YJR075W, strain HOC1, stronger effect = lower value 0.997 | S. cerevisiae deletion strains, locus YKL009W, strain mrt4, stronger effect = lower value 1.1 | S. cerevisiae deletion strains, locus YKL068W, stronger effect = lower value 0.994 | S. cerevisiae deletion strains, locus YKL085W, strain MDH1 (second series), stronger effect = lower value 1 | S. cerevisiae deletion strains, locus YKL085W, strain MDH1, stronger effect = lower value 1 | S. cerevisiae deletion strains, locus YKR001C, strain vps1, stronger effect = lower value 0.987 | S. cerevisiae deletion strains, locus YLR039C, strain RIC1, stronger effect = lower value 0.977 | S. cerevisiae deletion strains, locus YLR058C, strain SHM2, stronger effect = lower value 1.01 | S. cerevisiae deletion strains, locus YLR102C, strain apc9, stronger effect = lower value 0.997 | S. cerevisiae deletion strains, locus YLR262C, strain YPT6, stronger effect = lower value 1 | S. cerevisiae deletion strains, locus YLR268W, strain sec22, stronger effect = lower value 0.96 | S. cerevisiae deletion strains, locus YLR330W, strain CHS5, stronger effect = lower value 0.994 | S. cerevisiae deletion strains, locus YLR342W, strain FKS1 (second series), stronger effect = lower value 0.982 | S. cerevisiae deletion strains, locus YLR371W, strain rom2, stronger effect = lower value 0.993 | S. cerevisiae deletion strains, locus YLR418C, strain cdc73, stronger effect = lower value 1.01 | S. cerevisiae deletion strains, locus YML016C, strain PPZ1, stronger effect = lower value 0.991 | S. cerevisiae deletion strains, locus YML032C, strain rad52, stronger effect = lower value 1.04 | S. cerevisiae deletion strains, locus YML124C, strain tub3, stronger effect = lower value 0.998 | S. cerevisiae deletion strains, locus YMR078C, strain ctf18, stronger effect = lower value 0.989 | S. cerevisiae deletion strains, locus YMR223W, strain ubp8, stronger effect = lower value 1.02 | S. cerevisiae deletion strains, locus YMR263W, strain SAP30, stronger effect = lower value 1 | S. cerevisiae deletion strains, locus YMR307W, strain GAS1, stronger effect = lower value 1.07 | S. cerevisiae deletion strains, locus YNL067W, strain RPL9B, stronger effect = lower value 1.01 | S. cerevisiae deletion strains, locus YNL128W, strain TEP1, stronger effect = lower value 0.981 | S. cerevisiae deletion strains, locus YNL153C, strain GIM3, stronger effect = lower value 1.01 | S. cerevisiae deletion strains, locus YNL233W, strain BNI4, stronger effect = lower value 1.01 | S. cerevisiae deletion strains, locus YNL250W, strain rad50, stronger effect = lower value 0.991 | S. cerevisiae deletion strains, locus YNL271C, strain bni1, stronger effect = lower value 0.989 | S. cerevisiae deletion strains, locus YNL298W, strain CLA4, stronger effect = lower value 0.989 | S. cerevisiae deletion strains, locus YNL307C, strain MCK1, stronger effect = lower value 0.983 | S. cerevisiae deletion strains, locus YNL322C, strain KRE1, stronger effect = lower value 0.998 | S. cerevisiae deletion strains, locus YNR052C, strain pop2, stronger effect = lower value 0.991 | S. cerevisiae deletion strains, locus YOL012C, strain htz1 0.641 | S. cerevisiae deletion strains, locus YOL147C, strain pex11, stronger effect = lower value 0.986 | S. cerevisiae deletion strains, locus YOR061W, strain CKA2, stronger effect = lower value 0.995 | S. cerevisiae deletion strains, locus YOR069W, strain VPS5, stronger effect = lower value 0.988 | S. cerevisiae deletion strains, locus YOR136W, strain idh2, stronger effect = lower value 0.973 | S. cerevisiae deletion strains, locus YOR144C, strain elg1, stronger effect = lower value 0.993 | S. cerevisiae deletion strains, locus YOR184W, strain ser1, stronger effect = lower value 1.01 | S. cerevisiae deletion strains, locus YOR316C, strain cot1, stronger effect = lower value 0.993 | S. cerevisiae deletion strains, locus YPL055C, strain LGE1, stronger effect = lower value 1 | S. cerevisiae deletion strains, locus YPR119W, strain clb2, stronger effect = lower value 0.997 | S. cerevisiae deletion strains, locus YPR141C, strain kar3, stronger effect = lower value 0.992 | S. cerevisiae deletion strains, locus YPR163C, strain tif3, stronger effect = lower value 0.996 | S. cerevisiae deletion strains, locus YPR167C, strain met16, stronger effect = lower value 0.981 | S. cerevisiae deletion strains, strain wtn01, stronger effect = lower value 0.943 | S. cerevisiae strains, strain wild type, stronger effect = lower value 1
